Each structure is given as a SMILES string. In all, about 360,000 compounds went through this assay and about 1,500 (0.42%) were called active. The sample as a whole holds a higher share of actives than the screen did. Values without a mark were called inactive. Cut-off read from the data, not from the text of the source: active = inhibition above about 8.5%; inactive = the rest.

The test system of the experiment is HIV-1 gp120 / PG9 antibody interaction. The experiment is described as follows: small molecules engaging PG9 antibody – biochemical, TR-FRET, primary screen (AID 624416). The note with it: TR-FRET gp120-PG9 antibody binding; at 6.7 µM; stronger effect = higher value.
Usually inhibition stands for the relative decrease from the control value, in per cent. With `CN1C(=O)C(Br)(Br)CC1c1cccnc1` (stereo unspecified), the inhibition was -0.49%.

Turning to `COc1ccc(C(=O)COC(=O)C(O)c2ccccc2)c(OC)c1` (stereo unspecified), the inhibition was -2.12%.

Turning to `O=C(O)CCC(=O)Nc1nc2ccc([N+](=O)[O-])cc2s1`, the inhibition was 9.53% (active).

`O=C(N=C1SC2CS(=O)(=O)CC2N1Cc1ccccc1)c1ccccc1` (stereo unspecified): the inhibition was 34% (active).

For `O=C(COC(=O)c1cccc(Br)c1)Nc1cccc2c1C(=O)c1ccccc1C2=O`, the inhibition is 12% (active).

On to `CCCNC(=O)CSc1nc(Cc2ccccc2)nc2ccccc12`, for which the inhibition is 0.37%.

With `O=C(O)Cn1cnc2c(NCc3ccccc3)ncnc21`, the inhibition is 1.02%.

As for `COc1ccc(C2=CN(Cc3ccccc3)C(c3ccc(OC)cc3)CC2=O)cc1` (stereo unspecified), the inhibition is 4.38%.

Take `CC1(C)Cc2ccccc2-c2[nH]c(=S)[nH]c(=O)c21`: the inhibition is 35% (active).

As to `O=c1[nH]c(-c2ccccc2)cn1C1CCN(Cc2ccc(-c3nc4ccc(F)cc4nc3-c3ccccc3)cc2)CC1`, the inhibition was 1.31%.

Regarding `S=c1ccc2ccccc2[nH]1`, the inhibition was 1.87%.

In the case of `COC(=O)C(C(=O)OC)c1ccccc1NS(=O)(=O)c1cccc2ccccc12`, the inhibition was 0.18%.

On to `CC(C)(C)c1ccc(S(=O)(=O)NCC2CCN(C(=O)C(=O)c3cc4ccccc4o3)CC2)cc1`, for which the inhibition is -1.81%.

`Clc1cccc2c1C1CC2CCN1Cc1ccccc1` (stereo unspecified): the inhibition is -1.15%.

For `CN1C(=O)C2CC(O)C(SC3CC4C(=O)N(C)C(=O)C4CC3O)CC2C1=O` (stereo unspecified), the inhibition is 0.46%.

`COCCCN1C(=O)C(=O)/C(=C(/O)c2ccc3c(c2)CC(C)O3)C1c1cccnc1` (stereo unspecified): the inhibition was 3.22%.

For `COC(=O)[C@]12C[C@H](CC(=O)N3CCN(C(=O)C4CC4)CC3)C(=O)N(Cc3ccc4c(c3)OCO4)C1=C[C@H](C(C)(C)C)O[C@@H]2C`, the inhibition is -1.36%.

In the case of `CCOc1ccc(C(=O)COC(=O)c2ccc(-n3cnnn3)cc2)cc1`, the inhibition was 11.4% (active).

Turning to `CCOC(=O)/C=C/c1ccccc1O`, the inhibition was 0.44%.

`CCCCCCNC(=O)CSc1nccn1Cc1ccccc1`: the inhibition is 0.53%.

For the compound `CC(=O)c1sc2nc(SCC(=O)N3CCCCC3)[nH]c(=O)c2c1C`, the inhibition is 21.1% (active).

As to `O=C(NCCOc1ccccc1)c1ccccc1F`, the inhibition was -0.63%.

With `CCCc1nc(SCC(=O)Nc2ccc(S(=O)(=O)N(C)C)cc2)c2ccccc2n1`, the inhibition is 27% (active).

As to `COc1ccc(-c2c(C)nn3c(N4CCC(C(=O)N5CCCCC5)CC4)cc(C)nc23)cc1OC`, the inhibition was 30.3% (active).

`O=C(COC(=O)c1ccccc1Cl)NC1CCCCCCC1`: the inhibition was -1.4%.

Take `COc1ccc(-n2nnnc2-c2nc3ccccc3s2)cc1`: the inhibition is 14.4% (active).

With `COc1cccc(-c2ccc(C#N)c(SCC(=O)NCCc3ccc(Cl)cc3)n2)c1`, the inhibition was 14.1% (active).

In the case of `COc1ccc(S(=O)(=O)Nc2ccc3c(c2)C(=O)N([C@H](C)CO)C[C@H](C)[C@@H](CN(C)C)OCCCC[C@H](C)O3)cc1`, the inhibition was -0.42%.

For `COc1ccc(CCNC(=O)CSc2nnc3ccc(-c4ccncc4)nn23)cc1`, the inhibition was -1.52%.

In the case of `C[C@H](O)[C@@H]1CN2CCc3ccc(-c4ccc5c(c4)OCO5)cc3[C@@H]2C[C@@H]1N(C)C(=O)C1CCCCC1`, the inhibition was 2.47%.

Turning to `CC1(C)OC(=O)C2=C(CC(CCc3ccccc3)OC2c2ccc(Cl)cc2)O1` (stereo unspecified), the inhibition was 1.11%.

With `Cc1nc2nc(SCC(=O)Nc3cccc(F)c3)[nH]c2cc1Br`, the inhibition was -0.51%.

For `CCN1C(=O)N[C@@H]2C[C@H](C(=O)N3CCCC3)[C@H](C)[C@H](c3ccccc3)C[C@@H]21`, the inhibition is -1.63%.

Regarding `COC(=O)[C@]12C[C@H](CC(=O)NCc3ccc(C)o3)C(=O)N(CCC3=CCCCC3)C1=C[C@H](C(C)(C)C)O[C@@H]2C`, the inhibition was -1.11%.

As to `COc1cccc(CNC(=O)[C@H]2CCCN2C(=O)[C@H]2CCCN2C(=O)c2cc(F)cc(F)c2)c1`, the inhibition was -0.29%.

Consider `NNc1nc2c(Cl)cccc2s1`, for which the inhibition was -3.22%.

For the compound `O=C(COC(=O)c1cccc(Cl)c1Cl)NC1CCCCCC1`, the inhibition was -0.6%.

Turning to `CSc1nnc(SCc2nc3sc(C(=O)O)c(C)c3c(=O)[nH]2)s1`, the inhibition was -1.42%.

For the compound `CCOC(=O)N1CCN(S(=O)(=O)c2ccc(-n3cnnn3)cc2)CC1`, the inhibition was -0.23%.

As to `COc1cc(NC(=O)c2ccc(-c3csc(C)n3)cc2)c(OC)cc1Cl`, the inhibition is -0.71%.

`Cc1c(C)n2c(SCC(=O)N3CCCC3)nnc2[nH]c1=O`: the inhibition was -1.7%.

For the compound `CN1CCCCC(NC(=O)C(C)(C)C)C1=O` (stereo unspecified), the inhibition was -1.72%.

As to `CCCCNC(=O)CSc1nc2n[nH]c(C)c2c(=N)n1-c1cccc(Cl)c1C`, the inhibition was 20.8% (active).

As for `Cc1ccccc1C(=O)N[C@H](C(=O)N1CCC[C@H]1C(=O)NCc1ccccc1)C(C)C`, the inhibition is -2.77%.

`COC(=O)c1ccc(CN2C(=O)[C@]3(OCCC=C[C@H]3C)c3c(Br)cccc32)cc1`: the inhibition was 0.64%.

For `C=CCn1c(SCC(=O)Nc2ccc(NC(C)=O)cc2)nc2sc(C)c(C)c2c1=O`, the inhibition is 1.19%.

Take `Cc1noc(C)c1NC(=O)Nc1ccc2c(c1)C(=O)N([C@H](C)CO)C[C@H](C)[C@H](CN(C)Cc1ccncc1)OCCCC[C@@H](C)O2`: the inhibition was 0.19%.

`COc1ccc(CNS(=O)(=O)c2cc(Br)ccc2Br)cc1`: the inhibition is 0.06%.

As to `Cc1cc(Br)ccc1NC(=O)c1cnc(N2CCN(c3ccccn3)CC2)c2ccccc12`, the inhibition is -0.94%.

As to `CCCn1c(N)c(C(=O)CSc2nc3ccccc3c(=O)n2-c2ccc(OC)cc2)c(=O)[nH]c1=O`, the inhibition was -1.09%.

On to `COCCCNc1nc2c(-c3cccc(C(F)(F)F)c3)nnn2c2ccccc12`, for which the inhibition is 0.39%.

For `COCCNC(=S)N(C)[C@H]1C[C@H]2c3[nH]c4ccccc4c3CCN2C[C@H]1[C@H](C)O`, the inhibition was -0.82%.

Regarding `COC(=O)N1Cc2ccnnc2CC1c1ccccc1Br` (stereo unspecified), the inhibition was -0.32%.

For `Cc1nc(N2CCN(c3ccccn3)CC2)c2c(C)c(C(=O)Nc3ccc(F)c(Cl)c3)sc2n1`, the inhibition is -0.31%.

For `O=C(C(=O)N1CCC(CNS(=O)(=O)Cc2ccccc2)CC1)c1cc2ccccc2o1`, the inhibition was 0.63%.

Turning to `NS(=O)(=O)c1ccc2nc(NC(=O)CS(=O)(=O)c3ccc(F)cc3)sc2c1`, the inhibition was -0.8%.

As for `O=S1(=O)c2ccc(Br)cc2-n2nncc2CN1Cc1cccc(Cl)c1`, the inhibition is 1.6%.

As to `COc1ccc(-c2ccc3c(n2)CCCN3S(=O)(=O)c2ccc(C)cc2)cc1`, the inhibition was -0.15%.

For `C=CC[C@]12C[C@@]3(O[C@H](c4ccc(C(F)(F)F)cc4)N=C3C[C@H](c3ccc(OC)cc3)[C@H]1C)N(C1CCN(Cc3ccccc3)CC1)C2=O`, the inhibition was -1.53%.

As to `Nc1nc2c(ncn2[C@@H]2O[C@H](C(=O)N[C@H](Cc3ccccc3)C(=O)NCC3CCCCC3)[C@@H](O)[C@H]2O)c(=O)[nH]1`, the inhibition is -1.03%.

For `O=C(NCc1cccnc1)c1cccnc1Sc1ccc(Cl)cc1`, the inhibition is 0.54%.

Consider `COCCCNc1nc2c(-c3cccc(C)c3)nnn2c2ccc(Cl)cc12`, for which the inhibition is 10.3% (active).

Consider `COc1ccc(SSc2ccc(OC)cc2C(=O)O)c(C(=O)O)c1`, for which the inhibition is -0.62%.

`CC(C)(C)n1nc(C2CC2)c(Br)c1NC(=O)c1ccccc1F`: the inhibition was 0.97%.

`COC(=O)C1=C(C)N(Cc2ccc(F)cc2)C(=S)NC1c1cccc(Cl)c1` (stereo unspecified): the inhibition is -0.02%.

As for `CCOc1cc(C2C(C(=O)c3ccco3)=C(O)C(=O)N2Cc2ccccc2)ccc1O` (stereo unspecified), the inhibition is 0.36%.

For `CCN(CC)S(=O)(=O)c1ccc2[nH]cc(C(=O)NCCc3ccccc3)c(=O)c2c1`, the inhibition was -0.32%.

Turning to `Cc1ccc(-n2ncc3c(=O)n(-c4ccc(C)c(C)c4)c(-c4ccco4)nc32)cc1`, the inhibition is 9.24% (active).

Regarding `COC(=O)C1=C(C)N(Cc2ccc(C(F)(F)F)cc2)C(=NCc2ccccc2)NC1c1ccccc1C(F)(F)F` (stereo unspecified), the inhibition is -0.97%.

`CSc1nc2c(c(=O)[nH]1)C(c1cccc(Cl)c1Cl)CC(=O)N2` (stereo unspecified): the inhibition is -0.61%.

In the case of `CCn1c(SCC(=O)Nc2cc(C)ccc2C)nnc1-c1cnccn1`, the inhibition is 1.97%.

For `COC(=O)C1=C(C)N(Cc2cccc(C(F)(F)F)c2)C(=NCc2cccc(C(F)(F)F)c2)NC1c1ccccc1C(F)(F)F` (stereo unspecified), the inhibition is -0.87%.

For `COc1cc(OC)cc(C(=O)NCCSCc2ccc(Cl)cc2)c1`, the inhibition is -1.65%.

Consider `COc1cccc(-n2c(SCC(=O)NC3CCCCC3)nc3n[nH]c(C)c3c2=N)c1`, for which the inhibition was 0.99%.

Take `COc1cccc(-c2cc(CNC(=O)[C@@H](Cc3ccccc3)NC(=O)[C@H]3O[C@@H](n4cnc(C(N)=O)n4)[C@H](O)[C@@H]3O)no2)c1`: the inhibition was -2.73%.

`CCCCNC(=O)CSc1nccn1Cc1ccccc1`: the inhibition was 2.29%.

As for `O=C(COC(=O)c1cccc(Cl)c1)Nc1ccc2[nH]c(=O)[nH]c2c1`, the inhibition was 0.75%.

On to `COC(=O)C1=C(C)N(Cc2ccccc2C(F)(F)F)C(=NCc2ccc(OC)cc2)NC1c1cccc(C(F)(F)F)c1` (stereo unspecified), for which the inhibition is 24.9% (active).

Regarding `CC(=O)c1cc2c(cc1NC(=O)Cn1nc(-c3ccc(F)cc3)ccc1=O)OCO2`, the inhibition is -0.49%.

With `N#Cc1ccccc1Sc1ccccc1C(=O)OCC(=O)NC1CCCCC1`, the inhibition was 33% (active).

In the case of `COC(=O)C1=C(C(=O)OC)C2C=C(C(C)C)C1C(=O)C2(C)O` (stereo unspecified), the inhibition is -0.26%.

(Values after PubChem BioAssay AID624416 (The Scripps Research Institute Molecular Screening Center, 2012).)
